Laboratory results: ChEMBL document CHEMBL3988442, “University of Dundee, Small-Polar-MMV Screening Library” (2021)
For some of these results: Measured potencies and affinities stand elsewhere.

Columns and labels:
Design in all cases: scale not given: direction of the effect not stated beside the values
[1] = biological target: Protein translocase subunit SecA (Escherichia coli (strain K12)) (UniProt P10408); experiment: Assay to Identify E. coli SecA ATPase Inhibitors; format: functional; details: 30 µM
Chain of Protein translocase subunit SecA (Escherichia coli (strain K12)) (P10408 whole entry): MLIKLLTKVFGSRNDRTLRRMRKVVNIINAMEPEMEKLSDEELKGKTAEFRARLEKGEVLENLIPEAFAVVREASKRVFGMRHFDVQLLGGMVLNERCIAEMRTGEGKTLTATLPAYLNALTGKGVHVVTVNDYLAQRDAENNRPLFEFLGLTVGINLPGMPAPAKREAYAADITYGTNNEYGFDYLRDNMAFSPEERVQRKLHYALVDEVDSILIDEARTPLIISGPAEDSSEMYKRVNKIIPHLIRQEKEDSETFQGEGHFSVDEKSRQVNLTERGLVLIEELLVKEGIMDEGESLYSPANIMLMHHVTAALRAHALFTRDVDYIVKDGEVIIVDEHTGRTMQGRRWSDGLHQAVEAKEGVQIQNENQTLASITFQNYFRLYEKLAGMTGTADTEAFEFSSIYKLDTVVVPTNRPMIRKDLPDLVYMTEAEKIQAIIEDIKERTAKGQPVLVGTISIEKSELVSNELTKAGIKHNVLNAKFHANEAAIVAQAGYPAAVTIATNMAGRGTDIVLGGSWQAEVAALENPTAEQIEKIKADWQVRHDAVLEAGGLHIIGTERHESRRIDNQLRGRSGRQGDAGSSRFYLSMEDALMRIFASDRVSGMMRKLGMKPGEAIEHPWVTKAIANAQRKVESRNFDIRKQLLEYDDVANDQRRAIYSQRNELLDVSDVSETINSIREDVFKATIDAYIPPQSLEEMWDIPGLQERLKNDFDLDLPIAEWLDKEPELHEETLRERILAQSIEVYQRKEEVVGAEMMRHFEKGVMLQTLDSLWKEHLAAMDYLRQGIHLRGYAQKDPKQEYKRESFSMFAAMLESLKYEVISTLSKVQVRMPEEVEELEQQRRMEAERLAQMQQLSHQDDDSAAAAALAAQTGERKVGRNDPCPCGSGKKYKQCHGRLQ

[2] = biological target: T1, Ubiquitin-activating enzyme e1, putative (Leishmania donovani (strain BPK282A1)) (UniProt E9BSI1); experiment: Leishmania donovani Ubiquitin Activating Enzyme (LdE1); format: functional; details: 30 µM
T1 sequence (whole entry): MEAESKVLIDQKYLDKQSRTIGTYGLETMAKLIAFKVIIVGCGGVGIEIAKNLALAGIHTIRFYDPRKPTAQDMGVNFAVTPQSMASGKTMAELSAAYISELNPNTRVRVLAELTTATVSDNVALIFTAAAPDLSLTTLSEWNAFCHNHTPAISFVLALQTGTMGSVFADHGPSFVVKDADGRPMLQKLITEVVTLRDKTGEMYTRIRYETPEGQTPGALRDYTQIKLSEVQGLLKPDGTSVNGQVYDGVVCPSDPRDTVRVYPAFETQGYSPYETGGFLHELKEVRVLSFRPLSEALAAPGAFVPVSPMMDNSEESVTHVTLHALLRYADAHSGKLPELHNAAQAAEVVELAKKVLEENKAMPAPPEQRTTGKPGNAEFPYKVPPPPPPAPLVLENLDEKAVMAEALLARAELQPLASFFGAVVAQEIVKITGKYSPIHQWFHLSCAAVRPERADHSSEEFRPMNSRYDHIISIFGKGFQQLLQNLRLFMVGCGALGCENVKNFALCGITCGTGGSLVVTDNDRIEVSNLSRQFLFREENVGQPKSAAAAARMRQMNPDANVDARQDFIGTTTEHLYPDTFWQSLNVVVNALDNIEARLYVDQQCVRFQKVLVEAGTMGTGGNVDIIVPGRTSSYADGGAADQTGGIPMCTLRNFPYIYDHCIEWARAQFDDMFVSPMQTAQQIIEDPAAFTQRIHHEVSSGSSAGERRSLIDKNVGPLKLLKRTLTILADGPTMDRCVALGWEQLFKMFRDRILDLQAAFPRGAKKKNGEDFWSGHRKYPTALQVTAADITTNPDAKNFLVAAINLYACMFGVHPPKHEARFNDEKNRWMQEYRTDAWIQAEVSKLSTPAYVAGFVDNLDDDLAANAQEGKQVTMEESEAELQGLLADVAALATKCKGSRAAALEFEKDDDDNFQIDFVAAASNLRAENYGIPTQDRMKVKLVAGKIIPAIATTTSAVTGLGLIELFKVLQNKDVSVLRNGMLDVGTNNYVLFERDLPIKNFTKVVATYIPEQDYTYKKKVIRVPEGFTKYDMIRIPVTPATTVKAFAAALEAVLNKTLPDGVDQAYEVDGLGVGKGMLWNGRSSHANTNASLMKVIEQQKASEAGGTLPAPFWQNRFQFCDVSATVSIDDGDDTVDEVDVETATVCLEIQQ

[3] = biological target: AMP-activated protein kinase, AMPK (Homo sapiens) (UniProt P54646+O43741+P54619+Q9UGJ0+Q9Y478+Q13131+Q9UGI9); experiment: AMP-dependent Kinase enzyme assay. An in vitro enzyme assay that detects ADP turnover that is directly proportional to AMPK activity. This uses naive AMPK that is activated during the assay with MK-8722; format: functional; details: 30 µM
[4] = biological target: Sialic acid-binding Ig-like lectin 9 (Homo sapiens) (UniProt Q9Y336); experiment: Hs-Siglec9 ALPHAscreen SOP 20170721; details: 10 µM
Chain of Sialic acid-binding Ig-like lectin 9 (Homo sapiens) (Q9Y336 whole entry): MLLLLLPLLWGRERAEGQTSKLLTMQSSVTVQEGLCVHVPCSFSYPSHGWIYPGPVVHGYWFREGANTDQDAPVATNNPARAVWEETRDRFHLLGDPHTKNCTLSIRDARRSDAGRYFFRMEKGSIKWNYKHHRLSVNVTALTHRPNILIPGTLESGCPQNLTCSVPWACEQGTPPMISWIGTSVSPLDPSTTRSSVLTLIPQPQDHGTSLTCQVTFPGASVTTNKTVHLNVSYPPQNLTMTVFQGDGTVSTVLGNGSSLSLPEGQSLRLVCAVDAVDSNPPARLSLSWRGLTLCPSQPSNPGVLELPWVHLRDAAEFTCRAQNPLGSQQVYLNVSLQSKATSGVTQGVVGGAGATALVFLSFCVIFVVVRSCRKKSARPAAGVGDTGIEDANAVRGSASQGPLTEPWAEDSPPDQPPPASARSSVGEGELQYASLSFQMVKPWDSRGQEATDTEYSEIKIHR

Trypanosoma cruzi = experiment: Trypanosoma cruzi phosphomannomutase and mannose-1-phosphate guanylyltransferase assay; format: functional; details: 10 µM
[5] = biological target: T2, Arginase-2, mitochondrial (Homo sapiens) (UniProt P78540); experiment: in vitro enzyme assay to detect the production of urea directly proportional to the activity of Arginase II; format: functional; details: 33.3 µM; note: in the data most compounds retested in dose-response had high values
T2 sequence (whole entry): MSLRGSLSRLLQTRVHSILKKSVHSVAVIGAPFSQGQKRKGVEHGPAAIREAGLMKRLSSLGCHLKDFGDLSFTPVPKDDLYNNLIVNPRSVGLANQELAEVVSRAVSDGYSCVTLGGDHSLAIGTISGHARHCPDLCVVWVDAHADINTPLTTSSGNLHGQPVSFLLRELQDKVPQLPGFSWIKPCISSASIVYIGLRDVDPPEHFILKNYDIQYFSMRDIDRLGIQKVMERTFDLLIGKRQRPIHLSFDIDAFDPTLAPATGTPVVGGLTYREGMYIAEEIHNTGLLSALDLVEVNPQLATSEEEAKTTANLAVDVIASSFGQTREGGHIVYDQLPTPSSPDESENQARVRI

[6] = biological target: T3, Proteasome subunit beta (Trypanosoma cruzi) (UniProt O96673); experiment: Trypanosoma cruzi proteasome chymotrypsin-like activity (TcProtChymo) assay.; note: in the data most compounds retested in dose-response had high values; format: functional; details: 9.37 µM
T3 sequence (whole entry): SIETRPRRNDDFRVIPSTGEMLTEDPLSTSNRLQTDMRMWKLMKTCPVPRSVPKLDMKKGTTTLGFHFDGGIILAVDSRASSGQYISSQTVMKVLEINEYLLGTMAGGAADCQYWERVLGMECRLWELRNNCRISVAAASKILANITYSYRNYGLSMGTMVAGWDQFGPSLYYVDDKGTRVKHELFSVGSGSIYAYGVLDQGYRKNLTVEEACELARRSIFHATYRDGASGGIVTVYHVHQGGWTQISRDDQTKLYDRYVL

Homo sapiens = species: Homo sapiens; experiment: To identify inhibition of the IFN signalling (Jak-Stat) pathway via expression of an eGFP reporter gene under the control of an IFN-stimulated response element (ISRE) containing MxA promoter.; format: functional; details: 30 µM
[7] = biological target: T4, Tyrosyl-tRNA synthetase, putative (Trypanosoma cruzi (strain CL Brener)) (UniProt Q4DSP6); experiment: Trypanosoma cruzi tyrosyl tRNA synthetase (TcYRS) _High Tyrosine SOP; format: functional; details: 30 µM; note: in the data most compounds retested in dose-response had high values
T4 sequence (whole entry): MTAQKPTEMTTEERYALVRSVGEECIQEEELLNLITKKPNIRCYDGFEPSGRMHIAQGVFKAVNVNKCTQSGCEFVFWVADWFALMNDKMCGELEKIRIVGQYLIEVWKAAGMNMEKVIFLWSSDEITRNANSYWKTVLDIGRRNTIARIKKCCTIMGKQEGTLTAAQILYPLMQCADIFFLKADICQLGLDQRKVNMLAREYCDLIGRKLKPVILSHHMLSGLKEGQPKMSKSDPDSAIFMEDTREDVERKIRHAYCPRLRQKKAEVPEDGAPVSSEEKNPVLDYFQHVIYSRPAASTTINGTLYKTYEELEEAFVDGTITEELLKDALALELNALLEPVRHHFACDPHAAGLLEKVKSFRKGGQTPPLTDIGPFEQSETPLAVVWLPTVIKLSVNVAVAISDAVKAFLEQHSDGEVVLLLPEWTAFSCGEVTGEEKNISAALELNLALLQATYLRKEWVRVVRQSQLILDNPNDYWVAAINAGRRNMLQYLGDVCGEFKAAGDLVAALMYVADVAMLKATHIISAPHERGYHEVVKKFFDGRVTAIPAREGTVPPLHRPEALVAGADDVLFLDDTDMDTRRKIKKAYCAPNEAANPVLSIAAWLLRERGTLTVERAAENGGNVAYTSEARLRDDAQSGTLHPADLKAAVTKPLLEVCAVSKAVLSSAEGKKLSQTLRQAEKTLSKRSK

[8] = biological target: T4, Tyrosyl-tRNA synthetase, putative (Trypanosoma cruzi (strain CL Brener)); experiment: Trypanosoma cruzi tyrosyl tRNA synthetase (TcYRS) SOP; format: functional; details: 30 µM
[9] = biological target: Chromo domain-containing protein 1 (Saccharomyces cerevisiae (strain ATCC 204508 / S288c) (Baker's yeast)) (UniProt P32657); experiment: ScCHD-1 Enzyme Inhibition Assay; format: functional; details: 30 µM; note: in the data most compounds retested in dose-response had high values
Chain of Chromo domain-containing protein 1 (Saccharomyces cerevisiae (strain ATCC 204508 / S288c) (Baker's yeast)) (P32657 whole entry, the tested form may be a part): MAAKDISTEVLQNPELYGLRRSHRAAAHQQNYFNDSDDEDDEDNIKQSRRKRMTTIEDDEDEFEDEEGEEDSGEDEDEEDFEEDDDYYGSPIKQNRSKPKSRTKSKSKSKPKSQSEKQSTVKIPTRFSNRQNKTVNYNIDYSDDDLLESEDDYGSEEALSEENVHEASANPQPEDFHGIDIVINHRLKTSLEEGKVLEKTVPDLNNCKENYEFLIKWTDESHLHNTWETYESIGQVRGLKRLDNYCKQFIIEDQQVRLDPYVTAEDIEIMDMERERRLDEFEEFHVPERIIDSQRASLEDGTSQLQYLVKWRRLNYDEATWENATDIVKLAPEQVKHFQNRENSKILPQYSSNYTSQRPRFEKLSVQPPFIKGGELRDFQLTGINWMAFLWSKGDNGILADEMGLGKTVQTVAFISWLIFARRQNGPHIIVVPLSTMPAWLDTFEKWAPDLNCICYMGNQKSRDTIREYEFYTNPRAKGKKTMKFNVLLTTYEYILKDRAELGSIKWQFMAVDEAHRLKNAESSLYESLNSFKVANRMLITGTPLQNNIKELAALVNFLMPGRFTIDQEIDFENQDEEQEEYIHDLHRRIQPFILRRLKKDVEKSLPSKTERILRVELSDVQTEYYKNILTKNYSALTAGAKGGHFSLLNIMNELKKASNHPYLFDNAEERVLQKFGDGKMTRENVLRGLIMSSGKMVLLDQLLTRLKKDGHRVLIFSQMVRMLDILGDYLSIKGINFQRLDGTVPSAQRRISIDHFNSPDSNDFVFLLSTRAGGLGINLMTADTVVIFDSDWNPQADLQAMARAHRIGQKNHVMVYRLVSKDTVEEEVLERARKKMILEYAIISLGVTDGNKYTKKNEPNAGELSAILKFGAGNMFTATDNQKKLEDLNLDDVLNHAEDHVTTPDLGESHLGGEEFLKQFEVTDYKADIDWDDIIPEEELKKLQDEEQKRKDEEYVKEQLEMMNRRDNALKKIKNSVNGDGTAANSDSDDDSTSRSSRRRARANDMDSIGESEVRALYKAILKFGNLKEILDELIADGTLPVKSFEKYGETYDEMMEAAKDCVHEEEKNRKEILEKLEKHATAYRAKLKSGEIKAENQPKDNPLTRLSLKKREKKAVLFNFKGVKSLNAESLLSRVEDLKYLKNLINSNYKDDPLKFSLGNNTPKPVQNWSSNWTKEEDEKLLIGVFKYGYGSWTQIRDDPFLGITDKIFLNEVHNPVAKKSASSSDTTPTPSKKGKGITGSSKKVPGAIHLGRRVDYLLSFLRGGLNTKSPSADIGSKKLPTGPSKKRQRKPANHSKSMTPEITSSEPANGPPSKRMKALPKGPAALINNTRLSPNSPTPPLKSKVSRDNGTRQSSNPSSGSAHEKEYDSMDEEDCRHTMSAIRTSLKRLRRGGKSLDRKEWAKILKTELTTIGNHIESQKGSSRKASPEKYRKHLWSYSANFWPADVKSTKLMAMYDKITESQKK

Structure (SMILES)	Percent Effect [1] [%]	Percent Effect [2] [%]	Percent Effect [3] [%]	Percent Effect [4] [%]	Percent Effect (Trypanosoma cruzi) [%]	Percent Effect [5] [%]	Percent Effect [6] [%]	Percent Effect (Homo sapiens) [%]	Percent Effect [7] [%]	Percent Effect [8] [%]	Percent Effect [9] [%]
c1csc(-c2nc(CN3CCOC(Cn4cncn4)C3)co2)c1 (stereo not drawn)	-2.48	10.8	-9.47	-3.91	-0.0943	-6.01	20.4	9.28	9.36	18.5	-5.77
CN(CC1COc2ccccc2O1)C(=O)NCCCn1ccnc1 (stereo not drawn)	-1.25	0	12.1	-8.39	-4.7	-3.06	-0.835	27.3	-3.43	-7.32	7.75
Cn1cnc(S(=O)(=O)N2CCCC2)c1Cl	-1.75	4.17	-5.49	-0.277	1.46	13.2	15.4	-29.7	3.16	10.3	-2.89
O=C(CN1C=Nc2ccccc2S1(=O)=O)NCCc1cccs1	-6.39	13.2	-6.07	5.67	3.08	5.04	9.56	5.08	8.37	25.9	-10.2
COc1ccc(CN2CCn3cc(CN4CCN(C)CC4)nc3C2)cc1	-4.41	8.11	4.53	-5.52	-2.83	4.78	18.4	-7.72	-2.16	5.13	3.23
Cc1c(C)n(-c2ccccn2)c2nc3c(c(N)c12)CCCC3	-1.37	-14.7	7.92	7.22	-3.34	-10	25.1	5.7	1.06	-51.3	-7.7
CC(=O)Nc1ncc(S(=O)(=O)Nc2ccc(F)cc2F)s1	-1.2	9.33	-2.12	-4.17	-6.68	-5.11	19	12.9	3.17	10.3	-9.04
COCCN1C(=O)CO[C@H]2CN(Cc3c[nH]nc3-c3ccccc3)C[C@@H]21	-5.09	12.2	8.07	9.93	2.77	-5.8	2.34	19.6	2.15	6.49	-22.8
